The text below walks through data of PubChem BioAssay (NCATS).

The nature of assay [1]: Quantitative High-Throughput drug screen in 47 multiple myeloma cell lines against the NCATS MIPE library collection: KMS27_JCRB cell viability assay (AID 1918970). Note: nearly all actives have a fitted effect of over 30% in size. Note: potency is the fitted concentration of half-maximal effect. The method, boiled down:
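KMS27_JCRB myeloma cells, 500 per well, exposed 48 h at 37 C, 5% CO2 to MIPE 4.0 compounds. Viability from ATP by CellTiter-Glo luminescence, normalized to DMSO (100%) and medium-only (0%) wells.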

Assay [2] in a line: Quantitative High-Throughput drug screen in 47 multiple myeloma cell lines against the NCATS MIPE library collection: KMS12PE_JCRB cell viability assay (AID 1918972). Note: nearly all actives have a fitted effect of over 30% in size. Note: potency is the fitted concentration of half-maximal effect. The method, boiled down: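 CellTiter-Glo ATP luminescence gave viability after 48 h compound treatment at 37C of 500 multiple myeloma cells per well. Normalisation used DMSO-only wells as 100% and media-only wells as 0% viability; primary qHTS of approved and investigational drugs.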

Assay [3] can be described thus: Quantitative High-Throughput drug screen in 47 multiple myeloma cell lines against the NCATS MIPE library collection: KMS20_JCRB cell viability assay (AID 1918973). Note: nearly all actives have a fitted effect of over 45% in size. Note: potency is the fitted concentration of half-maximal effect. An outline of the steps: (§1)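 Approved and investigational drugs from MIPE 4.0 were added by pin tool to 500 cells per well. After 48 hours at 37C, ATP-based CellTiter-Glo luminescence indicated remaining viability.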

The nature of assay [4]: Quantitative High-Throughput drug screen in 47 multiple myeloma cell lines against the NCATS MIPE library collection: KMS26_JCRB cell viability assay (AID 1918975). Note: nearly all actives have a fitted effect of over 45% in size. Note: potency is the fitted concentration of half-maximal effect. The method, boiled down:
(§2)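 We plated 500 myeloma cells per well, pinned in MIPE 4.0 compounds, and incubated for 48 hours at 37C. ATP was then quantified with CellTiter-Glo, with DMSO and media-only wells defining 100% and 0%.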

The nature of assay [5]: Quantitative High-Throughput drug screen in 47 multiple myeloma cell lines against the NCATS MIPE library collection: MOLP8_DSMZ cell viability assay (AID 1918977). Note: nearly all actives have a fitted effect of over 45% in size. Note: potency is the fitted concentration of half-maximal effect. The method, boiled down: (§3)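 ATP-based CellTiter-Glo luminescence after 48 h drug exposure (37 °C, 5% CO2) of 500 myeloma cells per well. DMSO-only wells set 100% viability, media-only wells 0%; MIPE 4.0 library added by pin tool.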

A short description of assay [6]: Quantitative High-Throughput drug screen in 47 multiple myeloma cell lines against the NCATS MIPE library collection: OCIMY1_PLB cell viability assay (AID 1918979). Note: nearly all actives have a fitted effect of over 35% in size. The method, boiled down: as §3
A short description of assay [7]: Quantitative High-Throughput drug screen in 47 multiple myeloma cell lines against the NCATS MIPE library collection: MM1R_ATCC cell viability assay (AID 1918981). Note: nearly all actives have a fitted effect of over 35% in size. Note: potency is the fitted concentration of half-maximal effect. An outline of the steps: as §3
Assay [8] can be described thus: Quantitative High-Throughput drug screen in 47 multiple myeloma cell lines against the NCATS MIPE library collection: LP1_DSMZ cell viability assay (AID 1918982). Note: nearly all actives have a fitted effect of over 35% in size. Note: potency is the fitted concentration of half-maximal effect. An outline of the steps:
as §3

Assay [9] is described as follows: Quantitative High-Throughput drug screen in 47 multiple myeloma cell lines against the NCATS MIPE library collection: KMS28PE_JCRB cell viability assay (AID 1918983). Note: nearly all actives have a fitted effect of over 35% in size. Note: potency is the fitted concentration of half-maximal effect. An outline of the steps:
as §3

Assay [10] is described as follows: Quantitative High-Throughput drug screen in 47 multiple myeloma cell lines against the NCATS MIPE library collection: KMS34_JCRB cell viability assay (AID 1918985). Note: nearly all actives have a fitted effect of over 40% in size. Note: potency is the fitted concentration of half-maximal effect. An outline of the steps: as §3
Assay [11] can be described thus: Quantitative High-Throughput drug screen in 47 multiple myeloma cell lines against the NCATS MIPE library collection: OPM1_PLB cell viability assay (AID 1918989). Note: nearly all actives have a fitted effect of over 40% in size. Note: potency is the fitted concentration of half-maximal effect. The method, boiled down:
as §3

The nature of assay [12]: Quantitative High-Throughput drug screen in 47 multiple myeloma cell lines against the NCATS MIPE library collection: SKMM1_PLB cell viability assay (AID 1919863). Note: nearly all actives have a fitted effect of over 35% in size. Note: potency is the fitted concentration of half-maximal effect. To be noted: SKMM1 myeloma viability, CellTiter-Glo ATP, 48 h; viability: stronger effect = lower value. The method, boiled down:
as §3
For orientation: In ATP-based viability assays light output follows the ATP content of the culture.

Assay [13] is described as follows: Quantitative High-Throughput drug screen in 47 multiple myeloma cell lines against the NCATS MIPE library collection: KMS21BM_JCRB cell viability assay (AID 1918974). Note: potency is the fitted concentration of half-maximal effect. To be noted: ATP luminescence, 48 h; viability: at 45.8 µM (top of the series) unless noted. An outline of the steps: as §1
Assay [14] can be described thus: Quantitative High-Throughput drug screen in 47 multiple myeloma cell lines against the NCATS MIPE library collection: L363_DSMZ cell viability assay (AID 1918984). Note: nearly all actives have a fitted effect of over 40% in size. Note: potency is the fitted concentration of half-maximal effect. An outline of the steps:
as §3

Assay [15] can be described thus: Quantitative High-Throughput drug screen in 47 multiple myeloma cell lines against the NCATS MIPE library collection: OCIMY5_PLB cell viability assay (AID 1918988). Note: nearly all actives have a fitted effect of over 65% in size. Note: potency is the fitted concentration of half-maximal effect. The method, boiled down: as §3
Assay [16] in a line: Quantitative High-Throughput drug screen in 47 multiple myeloma cell lines against the NCATS MIPE library collection: KMS12BM_JCRB cell viability assay (AID 1918971). Note: nearly all actives have a fitted effect of over 35% in size. Note: potency is the fitted concentration of half-maximal effect. An outline of the steps: as §2
Assay [17] can be described thus: Quantitative High-Throughput drug screen in 47 multiple myeloma cell lines against the NCATS MIPE library collection: MMM1_PLB cell viability assay (AID 1918976). The method, boiled down: as §3
Assay [18] can be described thus: Quantitative High-Throughput drug screen in 47 multiple myeloma cell lines against the NCATS MIPE library collection: MM1S_ATCC cell viability assay (AID 1918980). Note: nearly all actives have a fitted effect of over 45% in size. Note: potency is the fitted concentration of half-maximal effect. The method, boiled down:
as §3

Assay [19] is described as follows: Quantitative High-Throughput drug screen in 47 multiple myeloma cell lines against the NCATS MIPE library collection: NCIH929_DSMZ cell viability assay (AID 1918978). Note: nearly all actives have a fitted effect of over 35% in size. Note: potency is the fitted concentration of half-maximal effect. The method, boiled down: as §3
Assay [20] in a line: Quantitative High-Throughput drug screen in 47 multiple myeloma cell lines against the NCATS MIPE library collection: OCIMY7_PLB cell viability assay (AID 1918987). Note: nearly all actives have a fitted effect of over 65% in size. Note: potency is the fitted concentration of half-maximal effect. An outline of the steps: as §3

Each structure is given as a SMILES string. Records with an inconclusive call do not appear. A number with no mark means an inactive call. Activity calls are given as the source filed them. Calls come from the whole dose curve; as a rule, active = well fitted curve in the direction sought with a large enough effect; inconclusive = small, poorly fitted or top-dose-only effect, or another doubt; inactive = no such curve, though single readings can be large; an effect the other way counts as inactive or inconclusive.

`CCOC(=O)C1=C[C@@H](OC(CC)CC)[C@H](NC(C)=O)[C@@H](N)C1`: the Potency result in assay [1], in assay [2], in [3], in [4], in [5] and in assay [6] was “inactive” throughout. Moreover, the Potency entry in assay [7], in assay [8], in assay [9], in assay [10] and in assay [11] was “inactive” throughout. Also, in assay [12], the viability is 108%.

Turning to `Cc1nc(Nc2ncc(C(=O)Nc3c(C)cccc3Cl)s2)cc(N2CCN(CCO)CC2)n1`, the Potency was 10.5 µM (active) in assay [1]; 372 nM (active) in assay [2]; 0.332 µM (active) in assay [3]; 209 nM (active) in assay [13]; 1.32 µM (active) in [14]; 0.59 µM (active) in assay [10]. In addition, the figures for the Potency in assay [15] and in [11] were 0.743 µM (active) and 0.833 µM (active), respectively.

As for `O=C(O)c1cccc(-c2noc(-c3ccccc3F)n2)c1`, the Potency was 16.6 µM (active) in [16]; 2.35 µM (active) in [17]; 20.9 µM (active) in assay [18]; 14.8 µM (active) in assay [9]; 9.35 µM (active) in assay [15]; 9.35 µM (active) in assay [12]. The Potency result in assay [3], in [6], in [8], in [10] and in assay [11] was “inactive” each time. In assay [13], the viability was 121% (active).

For `c1ccc2[nH]c(-c3cscn3)nc2c1`, the Potency entry in [16], in [2], in assay [3], in assay [5], in [19] and in assay [7] was “inactive” throughout. Moreover, the Potency entry in assay [9], in assay [10], in assay [20], in assay [15] and in assay [11] was “inactive” in each case. For the same compound, in assay [12], the viability is 120%.

With `O=C(O)CCNC(=O)c1ccc(N=Nc2ccc(O)c(C(=O)O)c2)cc1`, the Potency result in [1], in assay [2], in [19], in [7], in assay [8] and in assay [9] was “inactive” throughout. Also, the Potency result in [10] and in assay [11] was “inactive” in each case. Moreover, in assay [18], the Potency is 8.33 µM (active).

On to `CN(C)[C@@H](CCOc1cccc2ccccc12)c1ccccc1`, for which the Potency entry in assay [1] is “inactive”. The Potency is 14.8 µM (active) in assay [3]; 20.9 µM (active) in [17]; 20.9 µM (active) in assay [19]; 23.5 µM (active) in [18]; 20.9 µM (active) in [9]; 20.9 µM (active) in assay [10]. The Potency in assay [15] is 20.9 µM (active); in assay [11], 16.6 µM (active).

`NC(=O)Cc1cccc(C(=O)c2ccccc2)c1N`: the Potency entry in assay [1], in assay [2], in [4], in assay [5], in assay [19] and in [7] was “inactive” each time. Further, the Potency result in assay [8], in [9] and in [14] was “inactive” in each case. Further, in assay [15], the Potency is 4.69 µM (active).

Regarding `c1cnc2cc3c(cc2n1)C1CNCC3C1`, the Potency result in assay [16], in assay [2], in assay [13], in assay [4], in [5] and in assay [7] was “inactive” in each case. In addition, the Potency result in assay [8], in assay [9], in assay [10], in assay [15] and in [11] was “inactive” in each case.

On to `CCCCCCCCCCCCCCCCCCCCCCO`, for which the Potency entry in assay [1], in [2], in assay [5], in assay [6], in [7] and in [9] was “inactive” each time. For the same compound, the Potency result in assay [14], in assay [10], in assay [15] and in assay [11] was “inactive” each time.

As to `C[C@@H](c1ncncc1F)[C@](O)(Cn1cncn1)c1ccc(F)cc1F`, the Potency result in [1], in assay [2], in [4], in assay [5], in [6] and in assay [18] was “inactive” in each case. Also, the Potency entry in assay [7], in [9], in assay [10] and in assay [15] was “inactive” in each case.

Regarding `COc1cc2c(N3CCN(C(=O)Nc4ccc(OC(C)C)cc4)CC3)ncnc2cc1OCCCN1CCCCC1`, the Potency result in assay [1] and in [14] was “inactive” each time. Moreover, the Potency in assay [3] is 5.26 µM (active); in assay [19], 11.8 µM (active); in [18], 26.4 µM (active); in [20], 16.6 µM (active); in assay [11], 9.35 µM (active).

Turning to `CN(C)c1ccc(O)c2c1C[C@H]1C[C@H]3[C@H](N(C)C)C(=O)C(C(N)=O)=C(O)[C@@]3(O)C(=O)C1=C2O`, the Potency is 18.7 µM (active) in assay [16]; 13.2 µM (active) in assay [4]; 18.7 µM (active) in assay [17]; 20.9 µM (active) in [5]; 16.6 µM (active) in assay [19]; 3.72 µM (active) in assay [18]. The Potency in [7] is 16.6 µM (active); in assay [9], 20.9 µM (active); in [10] it was 16.6 µM (active); in assay [20], 10.5 µM (active); in assay [15], 9.35 µM (active). In addition, the Potency entry in assay [2] was “inactive”.

Turning to `CC1(C)NC(=O)N(c2ccc([N+](=O)[O-])c(C(F)(F)F)c2)C1=O`, the Potency entry in assay [1], in [2], in [5] and in assay [11] was “inactive” in each case. For the same compound, the Potency in assay [8] was 18.7 µM (active); in assay [9], 16.6 µM (active); in [15], 8.33 µM (active).

One may read the viability as a read-out of living cells in per cent, often relative to untreated cells.
